For some of these results: Entries with a potency or affinity are not part of this list.
Columns and labels:
Parameters in all cases: scale not given: direction of the effect not stated beside the values
[1] = biological target: Protein translocase subunit SecA (Escherichia coli (strain K12)) (UniProt P10408); experiment: Assay to Identify E. coli SecA ATPase Inhibitors; format: functional; conditions: 30 µM
[2] = biological target: T1, Ubiquitin-activating enzyme e1, putative (Leishmania donovani (strain BPK282A1)) (UniProt E9BSI1); experiment: Leishmania donovani Ubiquitin Activating Enzyme (LdE1); format: functional; conditions: 30 µM
T1 sequence (whole entry): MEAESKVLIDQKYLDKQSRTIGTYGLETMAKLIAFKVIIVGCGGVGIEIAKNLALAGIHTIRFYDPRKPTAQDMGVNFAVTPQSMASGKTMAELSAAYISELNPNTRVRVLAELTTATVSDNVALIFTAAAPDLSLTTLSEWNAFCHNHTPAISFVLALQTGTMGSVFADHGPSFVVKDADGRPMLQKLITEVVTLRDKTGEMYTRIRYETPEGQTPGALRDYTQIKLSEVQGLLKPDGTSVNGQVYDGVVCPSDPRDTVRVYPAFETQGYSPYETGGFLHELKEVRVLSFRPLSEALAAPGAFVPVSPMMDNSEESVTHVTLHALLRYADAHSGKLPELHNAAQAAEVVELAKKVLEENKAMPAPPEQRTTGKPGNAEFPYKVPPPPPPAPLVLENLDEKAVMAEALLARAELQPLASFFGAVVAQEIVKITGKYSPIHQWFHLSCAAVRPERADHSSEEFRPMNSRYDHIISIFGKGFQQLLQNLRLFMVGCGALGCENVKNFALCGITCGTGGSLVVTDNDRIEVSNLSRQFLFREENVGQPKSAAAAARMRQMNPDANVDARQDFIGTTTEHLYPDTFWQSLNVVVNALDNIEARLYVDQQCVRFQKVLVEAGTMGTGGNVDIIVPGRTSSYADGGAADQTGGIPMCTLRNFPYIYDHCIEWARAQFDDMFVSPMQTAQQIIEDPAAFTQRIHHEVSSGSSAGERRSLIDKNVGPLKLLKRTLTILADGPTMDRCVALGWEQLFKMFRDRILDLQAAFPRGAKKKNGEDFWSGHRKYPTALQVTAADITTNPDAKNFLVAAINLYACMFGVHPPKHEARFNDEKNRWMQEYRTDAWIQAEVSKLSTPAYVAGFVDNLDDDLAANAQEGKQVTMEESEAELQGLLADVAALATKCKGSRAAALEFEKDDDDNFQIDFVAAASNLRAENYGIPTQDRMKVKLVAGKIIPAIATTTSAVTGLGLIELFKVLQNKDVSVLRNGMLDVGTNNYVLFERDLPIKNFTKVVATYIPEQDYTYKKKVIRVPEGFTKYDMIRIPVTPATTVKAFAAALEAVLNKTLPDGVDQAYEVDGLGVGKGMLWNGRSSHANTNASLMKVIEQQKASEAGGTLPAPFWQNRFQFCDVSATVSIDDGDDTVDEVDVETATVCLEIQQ

[3] = biological target: AMP-activated protein kinase, AMPK (Homo sapiens) (UniProt P54646+O43741+P54619+Q9UGJ0+Q9Y478+Q13131+Q9UGI9); experiment: AMP-dependent Kinase enzyme assay. An in vitro enzyme assay that detects ADP turnover that is directly proportional to AMPK activity. This uses naive AMPK that is activated during the assay with MK-8722; format: functional; conditions: 30 µM
[4] = biological target: Sialic acid-binding Ig-like lectin 9 (Homo sapiens) (UniProt Q9Y336); experiment: Hs-Siglec9 ALPHAscreen SOP 20170721; conditions: 10 µM
Sialic acid-binding Ig-like lectin 9 (Homo sapiens), sequence (Q9Y336 whole entry): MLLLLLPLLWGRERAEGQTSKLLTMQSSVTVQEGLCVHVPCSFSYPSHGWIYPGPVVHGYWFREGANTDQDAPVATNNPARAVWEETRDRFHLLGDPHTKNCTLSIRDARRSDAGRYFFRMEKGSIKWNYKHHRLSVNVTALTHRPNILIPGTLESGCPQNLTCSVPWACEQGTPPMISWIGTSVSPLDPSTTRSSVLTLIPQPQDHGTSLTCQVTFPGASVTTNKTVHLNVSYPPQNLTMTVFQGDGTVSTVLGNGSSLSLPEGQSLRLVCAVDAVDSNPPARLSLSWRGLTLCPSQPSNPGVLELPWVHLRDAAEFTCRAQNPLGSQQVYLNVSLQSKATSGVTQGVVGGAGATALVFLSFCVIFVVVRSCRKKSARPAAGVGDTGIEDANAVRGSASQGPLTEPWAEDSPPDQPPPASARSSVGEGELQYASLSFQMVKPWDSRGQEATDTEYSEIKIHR

Trypanosoma cruzi = experiment: Trypanosoma cruzi phosphomannomutase and mannose-1-phosphate guanylyltransferase assay; format: functional; conditions: 10 µM
[5] = biological target: T2, Arginase-2, mitochondrial (Homo sapiens) (UniProt P78540); experiment: in vitro enzyme assay to detect the production of urea directly proportional to the activity of Arginase II; format: functional; conditions: 33.3 µM; further: in the data most compounds retested in dose-response had high values
T2 sequence (whole entry): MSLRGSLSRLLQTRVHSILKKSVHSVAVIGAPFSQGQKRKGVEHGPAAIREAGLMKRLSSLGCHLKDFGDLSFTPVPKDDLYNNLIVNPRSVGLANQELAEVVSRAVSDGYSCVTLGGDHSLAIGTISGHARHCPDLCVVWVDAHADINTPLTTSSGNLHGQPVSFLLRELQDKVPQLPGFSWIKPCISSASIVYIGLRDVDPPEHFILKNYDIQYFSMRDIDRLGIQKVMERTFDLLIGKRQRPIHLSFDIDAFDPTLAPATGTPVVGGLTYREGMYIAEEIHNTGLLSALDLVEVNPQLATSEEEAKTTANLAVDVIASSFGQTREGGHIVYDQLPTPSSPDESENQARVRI

[6] = biological target: T3, Proteasome subunit beta (Trypanosoma cruzi) (UniProt O96673); experiment: Trypanosoma cruzi proteasome chymotrypsin-like activity (TcProtChymo) assay.; further: in the data most compounds retested in dose-response had high values; format: functional; conditions: 9.37 µM
T3 sequence (whole entry): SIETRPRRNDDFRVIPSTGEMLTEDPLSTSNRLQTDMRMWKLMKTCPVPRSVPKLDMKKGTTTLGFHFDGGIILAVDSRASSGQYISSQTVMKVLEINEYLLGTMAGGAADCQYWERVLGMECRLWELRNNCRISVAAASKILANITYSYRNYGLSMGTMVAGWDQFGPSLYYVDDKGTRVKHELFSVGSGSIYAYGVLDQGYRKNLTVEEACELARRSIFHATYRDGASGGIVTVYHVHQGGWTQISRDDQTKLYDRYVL

Homo sapiens = organism: Homo sapiens; experiment: To identify inhibition of the IFN signalling (Jak-Stat) pathway via expression of an eGFP reporter gene under the control of an IFN-stimulated response element (ISRE) containing MxA promoter.; format: functional; conditions: 30 µM
[7] = biological target: T4, Tyrosyl-tRNA synthetase, putative (Trypanosoma cruzi (strain CL Brener)) (UniProt Q4DSP6); experiment: Trypanosoma cruzi tyrosyl tRNA synthetase (TcYRS) _High Tyrosine SOP; format: functional; conditions: 30 µM; further: in the data most compounds retested in dose-response had high values
T4 sequence (whole entry): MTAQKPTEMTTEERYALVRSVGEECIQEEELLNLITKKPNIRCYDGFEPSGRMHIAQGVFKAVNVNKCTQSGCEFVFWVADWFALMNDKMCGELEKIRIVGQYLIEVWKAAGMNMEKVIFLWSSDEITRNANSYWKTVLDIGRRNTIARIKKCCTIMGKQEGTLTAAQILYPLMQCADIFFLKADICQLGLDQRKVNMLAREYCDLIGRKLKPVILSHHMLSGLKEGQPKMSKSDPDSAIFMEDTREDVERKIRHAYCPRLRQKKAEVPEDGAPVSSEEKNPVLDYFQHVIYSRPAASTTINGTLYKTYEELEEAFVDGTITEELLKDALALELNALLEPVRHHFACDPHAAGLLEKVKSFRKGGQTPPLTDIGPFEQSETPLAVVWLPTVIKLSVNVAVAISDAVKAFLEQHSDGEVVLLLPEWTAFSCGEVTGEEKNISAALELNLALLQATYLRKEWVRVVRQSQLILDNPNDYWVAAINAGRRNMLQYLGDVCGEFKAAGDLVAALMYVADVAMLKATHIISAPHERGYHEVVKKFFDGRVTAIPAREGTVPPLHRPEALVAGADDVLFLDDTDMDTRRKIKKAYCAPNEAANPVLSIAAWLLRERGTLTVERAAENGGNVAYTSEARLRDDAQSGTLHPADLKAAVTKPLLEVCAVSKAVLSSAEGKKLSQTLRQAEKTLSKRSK

[8] = biological target: T4, Tyrosyl-tRNA synthetase, putative (Trypanosoma cruzi (strain CL Brener)); experiment: Trypanosoma cruzi tyrosyl tRNA synthetase (TcYRS) SOP; format: functional; conditions: 30 µM
[9] = biological target: Chromo domain-containing protein 1 (Saccharomyces cerevisiae (strain ATCC 204508 / S288c) (Baker's yeast)) (UniProt P32657); experiment: ScCHD-1 Enzyme Inhibition Assay; format: functional; conditions: 30 µM; further: in the data most compounds retested in dose-response had high values
Chromo domain-containing protein 1 (Saccharomyces cerevisiae (strain ATCC 204508 / S288c) (Baker's yeast)), sequence (P32657 whole entry, the tested form may be a part): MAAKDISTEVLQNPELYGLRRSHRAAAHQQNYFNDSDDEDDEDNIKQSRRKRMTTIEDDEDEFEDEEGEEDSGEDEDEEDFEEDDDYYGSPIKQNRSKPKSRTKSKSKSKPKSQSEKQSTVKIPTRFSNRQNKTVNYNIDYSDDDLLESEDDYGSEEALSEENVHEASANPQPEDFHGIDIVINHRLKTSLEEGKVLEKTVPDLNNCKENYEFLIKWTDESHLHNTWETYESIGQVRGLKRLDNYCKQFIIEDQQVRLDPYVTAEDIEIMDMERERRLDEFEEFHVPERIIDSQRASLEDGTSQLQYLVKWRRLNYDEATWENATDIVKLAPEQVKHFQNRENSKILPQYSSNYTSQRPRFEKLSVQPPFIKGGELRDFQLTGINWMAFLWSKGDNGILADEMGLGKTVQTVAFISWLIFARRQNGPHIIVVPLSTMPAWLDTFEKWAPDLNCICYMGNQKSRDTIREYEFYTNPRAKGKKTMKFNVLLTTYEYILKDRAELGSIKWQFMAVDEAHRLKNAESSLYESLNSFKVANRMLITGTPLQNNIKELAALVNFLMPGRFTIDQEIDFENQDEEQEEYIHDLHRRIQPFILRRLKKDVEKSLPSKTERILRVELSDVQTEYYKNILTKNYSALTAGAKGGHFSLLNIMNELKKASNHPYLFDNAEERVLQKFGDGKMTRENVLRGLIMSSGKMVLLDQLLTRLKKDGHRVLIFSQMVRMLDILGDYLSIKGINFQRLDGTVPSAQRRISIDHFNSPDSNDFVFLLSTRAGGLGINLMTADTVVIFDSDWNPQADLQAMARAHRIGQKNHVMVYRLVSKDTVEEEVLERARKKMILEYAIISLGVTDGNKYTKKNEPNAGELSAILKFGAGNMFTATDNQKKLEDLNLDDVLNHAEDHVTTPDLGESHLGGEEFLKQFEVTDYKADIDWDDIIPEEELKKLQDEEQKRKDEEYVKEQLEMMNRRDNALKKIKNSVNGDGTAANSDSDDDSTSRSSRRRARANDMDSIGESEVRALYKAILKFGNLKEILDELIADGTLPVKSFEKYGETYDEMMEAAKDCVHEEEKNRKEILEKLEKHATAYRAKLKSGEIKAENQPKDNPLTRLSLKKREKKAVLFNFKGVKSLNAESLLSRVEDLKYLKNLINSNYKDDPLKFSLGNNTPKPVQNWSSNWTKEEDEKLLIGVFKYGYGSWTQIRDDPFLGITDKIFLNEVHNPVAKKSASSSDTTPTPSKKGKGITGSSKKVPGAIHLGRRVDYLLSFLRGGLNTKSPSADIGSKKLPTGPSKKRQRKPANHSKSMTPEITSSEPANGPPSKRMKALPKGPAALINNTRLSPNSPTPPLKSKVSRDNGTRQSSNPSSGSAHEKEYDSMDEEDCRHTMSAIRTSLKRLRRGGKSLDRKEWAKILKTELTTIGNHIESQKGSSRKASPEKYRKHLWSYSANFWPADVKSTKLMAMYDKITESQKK

Protein translocase subunit SecA (Escherichia coli (strain K12)), sequence (P10408 whole entry): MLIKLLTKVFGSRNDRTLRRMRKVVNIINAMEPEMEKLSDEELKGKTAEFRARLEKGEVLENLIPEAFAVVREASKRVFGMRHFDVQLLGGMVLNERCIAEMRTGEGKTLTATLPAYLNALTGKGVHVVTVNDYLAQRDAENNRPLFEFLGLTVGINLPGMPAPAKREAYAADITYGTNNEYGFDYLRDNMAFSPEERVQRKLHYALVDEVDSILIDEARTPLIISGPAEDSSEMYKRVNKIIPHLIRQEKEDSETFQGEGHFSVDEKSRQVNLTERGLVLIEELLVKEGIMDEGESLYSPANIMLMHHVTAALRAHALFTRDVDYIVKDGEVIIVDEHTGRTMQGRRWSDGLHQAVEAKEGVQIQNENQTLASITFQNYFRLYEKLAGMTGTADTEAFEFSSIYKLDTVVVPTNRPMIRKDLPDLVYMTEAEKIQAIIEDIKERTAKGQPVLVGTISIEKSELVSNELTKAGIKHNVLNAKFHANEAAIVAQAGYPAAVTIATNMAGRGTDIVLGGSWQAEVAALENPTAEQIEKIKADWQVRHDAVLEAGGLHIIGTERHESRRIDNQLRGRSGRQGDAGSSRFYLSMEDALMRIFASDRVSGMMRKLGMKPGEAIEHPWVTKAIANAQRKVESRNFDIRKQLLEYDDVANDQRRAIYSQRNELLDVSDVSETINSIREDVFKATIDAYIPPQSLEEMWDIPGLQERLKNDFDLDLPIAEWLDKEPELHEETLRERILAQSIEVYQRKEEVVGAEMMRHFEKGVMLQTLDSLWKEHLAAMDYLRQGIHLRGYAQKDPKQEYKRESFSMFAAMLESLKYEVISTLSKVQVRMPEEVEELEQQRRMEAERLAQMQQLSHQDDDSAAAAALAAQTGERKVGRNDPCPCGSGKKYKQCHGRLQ

Compound	Percent Effect [1] [%]	Percent Effect [2] [%]	Percent Effect [3] [%]	Percent Effect [4] [%]	Percent Effect (Trypanosoma cruzi) [%]	Percent Effect [5] [%]	Percent Effect [6] [%]	Percent Effect (Homo sapiens) [%]	Percent Effect [7] [%]	Percent Effect [8] [%]	Percent Effect [9] [%]
Cc1nc(C2CCCN(C(=O)c3ccc(Cn4cccn4)o3)C2)no1 (stereo unspecified)	0.739	-5.2	2.21	1.09	-2.43	5.34	-4.9	10.9	3.88	0	0.66
O=C(NCc1ccco1)[C@@H]1CCO[C@@H]2CCN(c3ccncn3)C[C@H]21	0.562	2.67	2.84	5.63	-5.02	-56.5	5.64	3.81	1.04	-25	-8.67
O=C(CC1CCCC1)N1CCCC(c2n[nH]c3nccnc23)C1 (stereo unspecified)	-2.49	6.76	20.4	3.58	-2.17	7.66	11.2	13.3	3.23	16.9	-9.36
CN(C)C(=O)c1ccc2c(c1)N(C)C(CC(=O)NCCC(C)(C)C)CO2 (stereo unspecified)	-3.89	9.72	3.96	13.4	5.73	22.1	14.4	2.35	3.16	10.3	-5.3
CC(C)Cc1noc(CN2CCN(C(=O)c3cccc(F)c3)CC2)n1	-4.75	-2.74	1.5	5.59	1.39	0	1.97	0.357	4.17	1.24	6.05
CCc1ncnc2c1CCN(C(=O)N1CCCC1)CC2	-5.11	0	4.79	8.2	-2.7	-10.9	12.3	1.54	-3.12	-5	2.94
Cc1nn(CC(=O)N2CCN(c3ccncc3)CC2)c(C)c1Cl	-3.26	10.5	1.94	4.31	1.66	-18.9	12.6	16.3	5.32	15.6	-7.63
CNC(=O)CCCNCc1c(C(C)C)nn(C)c1N(C)C	-1.38	0	-11.4	-8.3	-2.15	2.52	0.761	-13.6	-2.46	-1.24	5.41
CC(C)n1cc(CN2CCCN(C(=O)c3cc(Cl)c[nH]3)CC2)cn1	-2.91	10.8	-4.13	15.8	1.23	-4.41	0.36	15.2	2.46	13.6	-8.52
CN(CCN1CCCCCC1)C(=O)c1cc(CN2CCC(O)CC2)on1	-4.14	2.74	-1.87	-2.01	2.74	0.909	13.3	-3.45	8.6	15	-2.4
c1ccc2cc(OCCN3CCOC(Cn4cncn4)C3)ccc2c1 (stereo unspecified)	-4.49	6.33	-0.381	14	2.77	-1.5	10.3	5.72	4.17	10.1	-6.36
